# From PubChem
# A selection: hits, their analogues and other compounds. The true share with any hit is near 7.9%.
# HT1080-NT tox: kills 2HG-producing HT-1080-NT fibrosarcoma cells | 360,000 compounds, 1.6% hits | HT-1080-NT fibrosarcoma viability, CellTiter-Glo ATP luminescence, 48 h | Potency, µM (top dose mostly 46.1 µM), for the others: at the highest dose activity, negative = less viability, most hits filed as cytotoxic;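 further: NT is the 2HG producing partner of a matched IDH1 knockdown line; 0% = DMSO-treated cells and -100% = media-only wells without cells; nearly all actives have a fitted effect of over 55% in size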
#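 Viability by CellTiter-Glo luminescence after 48 h compound exposure at 37C of HT-1080-NT cells (750/well, RPMI, 5% FBS). % activity scaled between DMSO wells and medium-only wells, then curve-fitted and categorized by curve class.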
# HT1080 IDH1KD tx: HT-1080 IDH1 knockdown cell toxicity (counter line); HT-1080 IDH1 knockdown viability, ATP luminescence, 48 h; Potency, µM (top dose mostly 46.1 µM), for the others: at the highest dose activity, negative = toxicity, most hits filed as cytotoxic; 360,000 compounds, 2% hits; AID 686971;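 further: 0% = DMSO wells and -100% = cell-free medium wells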
#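 HT-1080-IDH1KD cells (IDH1 knocked down), 750/well in RPMI with 5% FBS, treated with compound 48 h at 37 degrees C. Viability by CellTiter-Glo luminescence, normalised to DMSO and no-cell wells; concentration-response curves classed.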
# MCF10A rerep: inducers of DNA re-replication in MCF 10A breast cells | 350,000 compounds, 2.9% hits | MCF 10A DNA re-replication, Hoechst nuclear intensity, 48 h | Potency, µM (top dose mostly 46.1 µM), without a hit: at the highest dose activity, positive = re-replication, most hits filed as activators | AID 624296; further: % of control where 0% means no effect; nearly all actives have a fitted effect of over 50% in size
# SW480 rerep: DNA re-replication induction in SW480 cells. 340,000 compounds, 1.8% hits. SW480 DNA re-replication, Hoechst DNA content imaging, 48 h. Potency, µM (highest dose often 46.1 µM), for the others: top-dose re-replication activation, most hits filed as activators; further: % of control where 0% means no effect; nearly all actives have a fitted effect of over 55% in size
#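 Image-based read-out: total Hoechst fluorescence of nuclei (405 nm excitation, 500-530 nm emission), with hits raising the fraction of high-intensity nuclei. SW480 colon cells incubated 48 hr with compounds at 37 C.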
# KB-3-1 cytotox: KB-3-1 parental cell cytotoxicity; Potency, µM (doses to about 46.1 µM), most hits filed as cytotoxic; 400,000 compounds, 1.4% hits; KB-3-1 viability, CellTiter-Glo ATP luminescence, 72 h; AID 1347075; further: on the % scale 0 is the no-effect control and ±100 the full control effect; nearly all actives have a fitted effect of over 60% in size
#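 Multi-concentration cytotoxicity screen in KB-3-1 cells grown in DMEM lacking phenol red with 10% FBS. After 72 h at 37 °C with compound, ATP-dependent luminescence was recorded.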
# KB-V1 MDR tox: kills drug-selected multidrug resistant KB-V1 cells. KB-V1 MDR cells viability, CellTiter-Glo, 72 h. Potency, µM (highest dose often 46.1 µM), hits mostly cytotoxic. 400,000 compounds, 3.4% hits. AID 1347076; further: on the % scale 0 is the no-effect control and ±100 the full control effect; nearly all actives have a fitted effect of over 60% in size
#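 Drug-selected KB-V1 cells, grown in DMEM lacking phenol red with 10% FBS, receive compound titrations; after three days at 37 degrees C, surviving cell ATP is quantified by CellTiter-Glo luminescence and responses normalized and curve-fitted.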
# Numbers without * were called inactive; i = inactive; ? = inconclusive; · = no result given; ! = not active in a repeat; [ ] = remark or other dose. The call rests on the fitted dose curve; in most records, active means well fitted curve in the direction sought with a large enough effect; inconclusive means small, poorly fitted or top-dose-only effect, or another doubt; inactive means no such curve, though single readings can be large; an effect the other way counts as inactive or inconclusive. Potency means the concentration at half of the fitted maximal effect.
SMILES,HT1080-NT tox,HT1080 IDH1KD tx,MCF10A rerep,SW480 rerep,KB-3-1 cytotox,KB-V1 MDR tox
CN(C)c1ccc(C(CNS(=O)(=O)c2ccc3ccccc3c2)c2c[nH]c3ccccc23)cc1 (centres undefined),-2%,0%,?,-6%,i,15µM*
CC(C)CCNC(=O)C1CCN(C(=O)N2CCOc3ccc(Cl)cc32)CC1,·,·,·,·,i,i
COc1cccc(CNC(=O)CCNS(=O)(=O)c2cccc3nsnc23)c1,0%,10%,-18%,?,i,i
Cc1ccc(OCCC(=O)N2CCN(c3ccc(O)cc3)CC2)cc1,?,7.3µM*,?,7.3µM*,?,i
CCCS(=O)(=O)n1nc(-c2ccc(OC)cc2OC)cc1N,7%,3%,9%,1%,i,i
Nc1ccc(C(=O)Nc2cccc3ncccc23)cc1,-7%,2%,15%,2%,i,i
CCN(CC)S(=O)(=O)c1cc(NC(=O)C(C)N(C)CC(=O)Nc2c(C)cccc2C)ccc1C (centres undefined),-2%,-4%,24%,28%,?,5.2µM*
CC(NC(=O)Cn1c(-c2cccs2)cc2cc(F)ccc21)c1ccccc1 (centres undefined),·,·,·,·,i,i
CCOC(=O)c1c(-c2ccccc2)oc2ccc(OCC)cc12,0%,4%,?,231%,i,?
COc1cc(-c2nnc(SCC(=O)N3CCCc4ccccc43)o2)cc(OC)c1OC,·,·,·,·,i,2.6µM*
c1ccc(CN2CCC(Nc3nc(-c4cccnc4)nc4ccccc34)CC2)cc1,?,21µM*,?,?,?,?
Cc1cccc(/C=C2/S/C(=N/N=C3\CC4CCC3(C)C4(C)C)NC2=O)c1 (centres undefined),-3%,-2%[9.24 µM],?,13%,?,21µM*
O=C1C2C3C=CC(C3=C(c3ccccc3)c3ccccc3)C2C(=O)N1CCO (centres undefined),8%,0%,3%,-3%,i,21µM*
CSc1ccc(Cn2c(C)c(C(=O)NCc3ccco3)sc2=O)cc1,-8%,-11%,·,·,i,?
CCCCc1c(-c2cccc(F)c2)ncn1CCc1ccccc1OC,?,?,·,·,?,12µM*
CCCn1c(C(C)Nc2nc(-c3ccc(Cl)c([N+](=O)[O-])c3)cs2)nc2ccccc21 (centres undefined),?,-25%,?,-10%,?,?
CCOc1ccc(NC(=O)CSc2ccc(-c3ccco3)nn2)cc1,8%,-4%,1%,-6%,i,i
CCc1ccc(/C=C/C(=O)c2ccc(S(=O)(=O)N(C)C)cc2)cc1,8%,0%,29%,?,i,21µM*
S=C(NCCc1ccccc1)N1CCN(C(=S)NCCc2ccccc2)CC1,0%,1%,4%,3%,i,i
O=C(Nc1ccccc1)c1nn(-c2cccc(C(F)(F)F)c2)ccc1=O,17%,-3%,0%,3%,i,i
COc1cc(-c2oc3ccc(C)cc3c(=O)c2O)cc(OC)c1OC,·,·,·,·,?,23µM*
CCOc1ccccc1C1C2=C(COC2=O)Nc2cc3c(cc21)OCO3 (centres undefined),1.2µM*,0.65µM*,?,0.92µM*,1.2µM*,3.7µM*
CCC1C/C(=C\c2cccnc2)C(=O)/C(=C/c2cccnc2)C1 (centres undefined),?,?,?,·,3.7µM*,?
O=C(c1cccc(Cl)c1Cl)N(Cc1ccco1)Cc1cccs1,·,·,·,·,i,i
COc1ccccc1/C=C/C(=O)NC(=S)NC(C)C,10%,14%,?,16µM*,?,?
SMILES,HT1080-NT tox,HT1080 IDH1KD tx,MCF10A rerep,SW480 rerep,KB-3-1 cytotox,KB-V1 MDR tox
CCOc1ccccc1N1CC(O)=C(c2nc3ccccc3s2)C1=N,2.8µM*,2.8µM*,3%,-1%,9.2µM*,?
Cn1c(=O)c2cc(NC(=O)Nc3cccnc3)ccc2n1-c1ccc(C(C)(C)C)cc1,21µM*,?,·,·,?,i
Cc1cccc(N(C)S(=O)(=O)c2ccc(-c3cnc(C4CC4)o3)cc2)c1,0.052µM*,?,23µM*,0.15µM*,?,?
c1cc2c(cc1-c1[nH]ncc1CN1C[C@H]3CC[C@H]1C3)OCO2,20%,12%,17%,5.8µM*,i,i
N#C/C(=C\c1ccc[nH]1)C(=O)Nc1ccccc1Cl,-9%,-10%,-2%,-4%,i,i
CCOC(=O)c1c(-c2ccc(C)o2)csc1NC(=O)CN1CCN(CC)CC1,?,?,18%,-6%,i,i
CN1CCc2c(sc3nc(SCC(=O)N4CCOCC4)n(-c4ccc(Cl)cc4)c(=O)c23)C1,-7%,-2%,5%,8.2µM*,i,i
COc1ccc(/C=C2\N=C(SC)N(c3ccccc3OC)C2=O)cc1,1%,?,?,18µM*,?,i
COc1ccc(C(=O)CSc2nnc(CNc3ccc(C)cc3C)o2)cc1,7%,2%,?,-1%,i,i
O=C(N/C(=C\c1ccc(Br)cc1)C(=O)N1CCOCC1)c1ccc(Br)o1,-2%,-1%,0%,-8%,i,i
O=C(O)c1ccc(N/N=C/c2ccc(-c3ccc(Cl)cc3Cl)o2)cc1,?,?,?,23µM*,23µM*,i
Cc1ccccc1C(=O)N1CCC(n2nccc2NC(=O)C2CC2)CC1,-2%,-2%,10%,0%,·,·
Cc1cccc(OCCSc2nc3ccc(NC(=O)COc4ccccc4)cc3s2)c1,·,·,·,·,i,i
CC(C)N1CCCC(C)(C(=O)Nc2nc3ccccc3[nH]2)C1 (centres undefined),?,-1%,·,·,i,i
